Compounds with a hit are over-represented: about 1.9% of the library has one in this group of screens.
Autofluor Jurkat – counter-screen for VLA-4 integrin: compound autofluorescence in Jurkat cells; flow cytometry; stronger effect = higher value; 1 = vehicle-only cell background; fluorescence ratio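 (tested at 10 µM compound in the well)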; hit rate 0.61% among 24,000; AID 576;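 active means fluorescence ratio above 2.44, which is 1 plus 3 SD of all ratios; inconclusive means signal too bright to measure linearly, ratio around 10 or more; inactive means fluorescence ratio below 2.44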;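 further: green fluorescence of cells measured with 488 nm excitation and 530 nm emission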
VLA-4 agonist – allosterically activates the human VLA-4 integrin; P13612; Jurkat cells, LDV-FITC binding, flow cytometry; activation, % at 10 µM (by protocol); 24,000 tested, under 10 active;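 active means fluorescent ligand binding to cells raised by more than 40% of the manganese-induced maximum; inconclusive means compound's own fluorescence above 85% of the ligand control signal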;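 further: 0% = ligand binding without compound and 100% = manganese-stimulated maximal binding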
Target sequence (P13612 whole entry, looked up): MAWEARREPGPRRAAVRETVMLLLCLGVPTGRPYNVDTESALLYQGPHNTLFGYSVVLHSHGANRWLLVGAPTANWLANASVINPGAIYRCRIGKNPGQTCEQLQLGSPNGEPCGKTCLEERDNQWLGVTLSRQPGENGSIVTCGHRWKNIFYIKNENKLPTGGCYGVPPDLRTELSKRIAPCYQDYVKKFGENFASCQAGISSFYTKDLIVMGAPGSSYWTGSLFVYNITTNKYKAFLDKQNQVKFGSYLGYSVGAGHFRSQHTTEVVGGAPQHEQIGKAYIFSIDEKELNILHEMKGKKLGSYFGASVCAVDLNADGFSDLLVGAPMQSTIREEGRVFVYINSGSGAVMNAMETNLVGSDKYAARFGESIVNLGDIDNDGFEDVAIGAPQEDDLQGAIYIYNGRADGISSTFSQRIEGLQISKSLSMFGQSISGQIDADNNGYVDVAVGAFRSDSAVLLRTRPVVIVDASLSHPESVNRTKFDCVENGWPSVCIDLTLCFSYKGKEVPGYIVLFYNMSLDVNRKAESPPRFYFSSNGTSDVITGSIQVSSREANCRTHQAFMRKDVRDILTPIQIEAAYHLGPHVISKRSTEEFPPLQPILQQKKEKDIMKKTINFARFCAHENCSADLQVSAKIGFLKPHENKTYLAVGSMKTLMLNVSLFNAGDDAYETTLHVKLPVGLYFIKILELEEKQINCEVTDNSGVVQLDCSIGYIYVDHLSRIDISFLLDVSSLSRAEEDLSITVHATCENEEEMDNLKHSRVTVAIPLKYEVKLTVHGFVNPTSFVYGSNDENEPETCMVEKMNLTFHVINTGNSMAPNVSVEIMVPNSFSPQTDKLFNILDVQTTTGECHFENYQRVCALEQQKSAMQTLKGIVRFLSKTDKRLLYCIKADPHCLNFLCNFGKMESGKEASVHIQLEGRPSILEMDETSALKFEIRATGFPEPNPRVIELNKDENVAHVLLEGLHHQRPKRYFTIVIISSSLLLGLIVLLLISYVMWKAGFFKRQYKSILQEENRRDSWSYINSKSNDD
FPRL1 binder – binds the human formylpeptide receptor-like-1 FPRL1 | P25090 | FPRL1-expressing cells, fluorescent ligand binding inhibition, flow cytometry | inhibition, % (test concentration not listed) | hit rate 0.3% among 24,000 | AID 441;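 further: 0% = buffer alone and 100% = receptor blocker peptide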
FPR binder – ligands of human FPR, also counter-screen for FPRL1 ligands | hit rate 0.74% among 24,000 | P21462 | inhibition, % (no concentration beside the values) | FPR-expressing cells, fluorescent ligand binding, flow cytometry;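 further: 0% = buffer wells and 100% = receptor blocker peptide wells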
Proteasome disasm – blocks ATP-dependent breakdown of the yeast 26S proteasome | anti-FLAG beads, GFP-proteasome disassembly, flow cytometry | inhibition of disassembly, % (no concentration beside the values) | hit rate 0.2% among 24,000;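 active means inhibition of disassembly above about 33%, limit read from the data; inconclusive means likely self-fluorescent, control bead median signal at least 40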;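 further: plate controls were ATP control with full disassembly for no effect and ATP-gamma-S intact proteasomes for full effect; higher percent means more bead fluorescence retained so stronger block of disassembly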
VLA-4 antagonist – blocks LDV-FITC ligand binding to Mn2+-activated human VLA-4 integrin | P13612 | Jurkat cells, LDV-FITC binding with Mn2+, flow cytometry; 100% = Mn2+-driven binding gain fully reversed | inhibition, % at 10 µM (by protocol) | hit rate 0.2% among 24,000 | AID 529;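 active means inhibition above 50%; inconclusive means compound itself fluorescent, judged against control cell fluorescence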;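 further: 0% = Mn2+ stimulated cells lacking compound and 100% = ligand binding without Mn2+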
* marks the source's active call; other numbers are inactive results; ? = inconclusive; nt = no result shown. Unless noted, no stated cut-off is given here; in the data, active means inhibition above about 30%; inconclusive means no clear call, values can overlap the other calls; inactive means below that.

SMILES	Autofluor Jurkat	VLA-4 agonist	FPRL1 binder	FPR binder	Proteasome disasm	VLA-4 antagonist
O=C(CN1CCN(Cc2ccc(Cl)cc2)C1=O)NCCN1CCCC1	0.8	?	1	3	49*	?
O=C(O)Cc1cc(I)c(Oc2ccc(O)c(I)c2)c(I)c1	1.2	4	2	-5	0	-18
CCOC(=O)C1=C(C)Nc2nnnn2C1c1c[nH]c2ccccc12 (centres undefined)	1.1	6	-5	3	1	-18
COc1ccc(-c2cc(C(F)(F)F)nc(N3CCOCC3)n2)cc1OC	1	-10	23	-12	0	12
Cc1nc2c(-c3ccc(F)cc3)c(C)nn2c(C)c1CCC(=O)NC(C)CCc1ccco1 (centres undefined)	1.1	-6	-6	44*	-1	11
CCCN1Cc2cccc(C(=O)Nc3ccc(CN4CCCC4)cc3)c2C1=O	1	1	-5	0	102*	-2
CCOC(=O)c1c(NC(=O)c2cc(C3CC3)on2)sc2c1CCCC2	1	1	58*	10	-2	-5
CCOC(=O)N1CCC(NC(=O)c2cc3c(C)nc4ccccc4c3o2)CC1	1	-2	28	40*	1	-25
CCOC(=O)N1CCC(NC(=O)c2cc(C(=O)Nc3ccc(OC)c(OC)c3)ccc2CO)CC1	1.1	3	34*	15	-1	?
COc1ccc(-c2cn3c(C)c(C(=O)Nc4cccc(C)n4)sc3n2)cc1	1.6	?	-9	1	10	?
CCCCn1c(NC(C)=O)c(C#N)c2nc3ccccc3nc21	nt	nt	4	66*	nt	nt
CCC(C)(C(=O)NC1CCCCC1)N(Cc1ccco1)C(=O)c1ccc2c(c1)OCO2 (centres undefined)	0.96	-2	-1	6	1	-9
CCCN1CC=C2C(C#N)=C(N)C(C#N)(C#N)C(c3cccc(OC)c3OC)C2C1 (centres undefined)	2.1	?	-8	-1	0	?
CCCC(=O)Nc1cc(-c2cn3cccnc3n2)ccc1OC	1.1	4	47*	-1	-3	-18
CCN(CC)c1ccc(C=N/C(C#N)=C(\N)C#N)cc1	5.9*	?	68*	4	?	?
O=C1CC(c2ccccc2)Cc2nc(N3CCc4ccccc43)ncc21 (centres undefined)	1	3	-2	-3	74*	-5
CN1CC=C2C(C#N)=C(N)C(C#N)(C#N)C(c3cccc(Cl)c3Cl)C2C1 (centres undefined)	2.7*	?	-8	-4	17	?
CCOc1ccc2nc(N3CCC(C(=O)N4CCN(c5ccccn5)CC4)CC3)sc2c1	1.3	-17	12	3	1	54*
N#C[C@@H]1[C@@H]2C(=O)N(c3ccc4c(c3)OCCO4)C(=O)[C@@H]2C2c3ccccc3C=CN21 (some centres undefined)	5.2*	?	-17	-22	6	?
Cc1ccc(-c2ccc(SCC(=O)Nc3nonc3C)nn2)cc1	0.98	-2	-4	-4	-2	4
COc1ccc(S(=O)(=O)C(C#N)c2nc3ccccc3nc2N2CCCC(C)C2)cc1 (centres undefined)	3*	?	-5	5	-3	?
COc1ccc(C2C(C(=O)c3cccs3)=C(O)C(=O)N2c2nnc(C)s2)cc1OC (centres undefined)	nt	nt	27	36*	nt	nt
N[C@@H](Cc1ccc(O)c(I)c1)C(=O)O	1	0	-3	51*	0	-8
CCN(CC(=O)Nc1ccc(S(N)(=O)=O)cc1)S(=O)(=O)c1cc(C)ccc1OC	0.97	4	1	1	0	-8
O=C(NCc1cccnc1)C1c2ccccc2C(=O)N1C1CCCCCC1 (centres undefined)	1.1	?	25	62*	1	?
SMILES	Autofluor Jurkat	VLA-4 agonist	FPRL1 binder	FPR binder	Proteasome disasm	VLA-4 antagonist
COc1cccc2sc(Nc3nnc(-c4cccs4)o3)nc12	1.2	?	-17	5	-1	?
NC1=CC(=O)c2cccc3cccc1c23	3.5*	?	-29	-3	6	?
COc1ccc(N(CC(=O)Nc2cccc(C(=O)O)c2)S(=O)(=O)c2c(C)noc2C)cc1	0.97	0	3	-6	0	2
O=C(C1=C(O)C(=O)N(c2ncccn2)C1c1ccc(Cl)cc1)c1ccco1 (centres undefined)	nt	nt	18	-6	nt	nt
CC1(C(=O)NC2CCCCCC2)CCC(=O)N1Cc1ccc2c(c1)OCO2 (centres undefined)	1.1	-1	-5	-6	0	11
Brc1cccc(-c2cnc3n2CCCCC3)c1	1	-12	-5	-1	1	-4
O=C(NCCN1C(=O)C2C3C=CC(C3)C2C1=O)N1CCCCC1 (centres undefined)	0.85	-7	4	-3	-2	-11
O=C(C1CCC1)N1CCc2cc(S(=O)(=O)N3CCN(c4ccccn4)CC3)ccc21	1.1	-2	1	-6	-1	13
O=C(CCn1c(=O)oc2ccccc21)N1CCN(c2ccccc2F)CC1	1.1	0	-2	-2	1	-12
COC(=O)c1sc(N2C(=O)C(O)=C(C(=O)c3ccc(C)o3)C2c2ccc(F)cc2)nc1C (centres undefined)	3.8*	?	-8	5	11	?
Cc1cc(NC(=O)COC(=O)C2COc3ccccc3O2)no1 (centres undefined)	1.1	4	0	-2	0	-10
CCN(C(=O)Cc1c(C(=O)O)[nH]c2ccccc12)c1cc(OC)ccc1OC	1.1	5	0	32*	0	-14
O=C1CC(c2cccc(Cl)c2)Cc2nc(N3CCN(c4ccccc4)CC3)ncc21 (centres undefined)	1	11	0	-3	-3	-13
O=C(O)c1ccc(CSc2nc3ccccc3o2)cc1	1.1	-5	0	1	-1	-6
CCOc1ccc(S(=O)(=O)NCc2csc(C)n2)cc1	1	7	2	0	1	10
CC(=O)NC(Cc1cc(C)ccc1C)C(=O)N1CCN(C(=O)Nc2ccc(C(C)=O)cc2)CC1 (centres undefined)	1.1	1	7	35*	0	-20
O=S(=O)(c1cnc[nH]1)N1CCc2ccccc21	3.1*	?	33*	?	2	?
O=C(Nc1cccc(Cl)c1)c1ccc2c(=O)n3c(nc2c1)CCCCC3	1.2	?	-8	16	4	?
CCOC(=O)CSc1nc2ccccc2n1C(=O)OCC	2.8*	?	-8	-4	-48	?
Cc1ccc(NC(=O)c2ccc(NS(=O)(=O)c3c(C)noc3C)cc2)cc1C	1.1	-15	-5	-1	0	23
CCOC(=O)C1=C(C)N=c2s/c(=C\c3cccn3C)c(=O)n2C1c1cccc(OC)c1OC (centres undefined)	7.8*	?	-23	-18	14	?

Bioassay records deposited in PubChem BioAssay by NMMLSC.
